Measured values as given in PubChem BioAssay (Tox21).
Values joined by “and” are separate entries in the source; they are usually repeats but may differ in a detail not shown here. Equal values may be shown once. Results filed as inconclusive are left out. A structure can be active in one record and inactive in another. Active and inactive are the calls of the source. Unless noted, the call rests on the fitted dose curve; in most records, active means well fitted curve in the direction sought with a large enough effect in the repeat runs; inconclusive means weak or mixed curves; inactive means no such curve, though single readings can be large; an effect the other way counts as inactive or inconclusive.

Tests used:
[1] = qHTS assay to identify aromatase inhibitors - cell viability counter screen (AID 743084);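 further: cells stimulated with testosterone during compound exposure; nearly all actives have a fitted effect of over 55% in size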; further: potency means the concentration at half of the fitted maximal effect
[2] = target: Aryl hydrocarbon receptor (Homo sapiens) (UniProt P35869); assay: qHTS assay to identify small molecule that activate the aryl hydrocarbon receptor (AhR) signaling pathway (AID 743085); further: nearly all actives have a fitted effect of over 15% in size; further: potency means the concentration at half of the fitted maximal effect;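 on activation: HG2L7.5c1 human HepG2 liver cells with stably integrated DRE-driven firefly reporter; series mostly up to about 70 µM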
Aryl hydrocarbon receptor (Homo sapiens), sequence (P35869 whole entry, looked up): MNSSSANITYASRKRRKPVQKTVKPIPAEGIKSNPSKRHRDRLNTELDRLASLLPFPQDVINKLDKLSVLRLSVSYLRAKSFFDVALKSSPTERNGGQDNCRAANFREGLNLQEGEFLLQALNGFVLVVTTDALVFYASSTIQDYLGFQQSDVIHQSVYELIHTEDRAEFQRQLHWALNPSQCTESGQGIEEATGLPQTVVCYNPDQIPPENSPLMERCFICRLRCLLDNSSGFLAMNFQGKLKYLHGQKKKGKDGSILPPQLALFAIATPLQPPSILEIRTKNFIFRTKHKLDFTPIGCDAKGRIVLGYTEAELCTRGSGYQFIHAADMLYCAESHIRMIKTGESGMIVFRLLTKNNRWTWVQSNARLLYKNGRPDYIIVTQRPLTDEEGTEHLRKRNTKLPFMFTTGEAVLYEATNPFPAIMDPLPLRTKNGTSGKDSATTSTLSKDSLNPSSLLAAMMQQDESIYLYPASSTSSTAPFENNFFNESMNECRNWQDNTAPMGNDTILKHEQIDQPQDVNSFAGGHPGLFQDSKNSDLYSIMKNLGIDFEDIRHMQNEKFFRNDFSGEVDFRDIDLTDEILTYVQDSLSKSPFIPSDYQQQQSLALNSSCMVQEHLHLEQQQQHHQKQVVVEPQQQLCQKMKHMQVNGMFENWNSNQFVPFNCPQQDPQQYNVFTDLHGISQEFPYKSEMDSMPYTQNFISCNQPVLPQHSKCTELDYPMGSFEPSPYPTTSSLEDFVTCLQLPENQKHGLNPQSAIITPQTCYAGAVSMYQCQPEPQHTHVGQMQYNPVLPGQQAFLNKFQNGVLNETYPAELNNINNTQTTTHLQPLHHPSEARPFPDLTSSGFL
Method in brief: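 Measured in HG2L7.5c1 cells: CellTiter-Fluor signal (30 min incubation, 37C) for viability, then luciferase luminescence (30 min, room temperature). Compound contact time was 24 h at 37C, following a 5 h pre-incubation.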

[3] = qHTS assay to identify small molecule that activate the aryl hydrocarbon receptor (AhR) signaling pathway - cell viability counter screen (AID 743086); further: nearly all actives have a fitted effect of over 45% in size; further: potency means the concentration at half of the fitted maximal effect
Method in brief: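 Cytotoxicity counter screen: CellTiter-Fluor signal (30 min, 37 C) in 4000 HepG2 cells/well carrying the DRE-luciferase reporter, following 24 h compound exposure at 37 C.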

[4] = target: Peroxisome proliferator-activated receptor gamma (Homo sapiens) (UniProt P37231); assay: qHTS assay to identify small molecule agonists of the peroxisome proliferator-activated receptor gamma (PPARg) signaling pathway (AID 743094; active means well fitted activation curve with a large enough effect in the signal ratio in the repeat runs, not every such curve was filed as active; the % refers to the signal ratio)
Peroxisome proliferator-activated receptor gamma (Homo sapiens), sequence (P37231 whole entry, looked up): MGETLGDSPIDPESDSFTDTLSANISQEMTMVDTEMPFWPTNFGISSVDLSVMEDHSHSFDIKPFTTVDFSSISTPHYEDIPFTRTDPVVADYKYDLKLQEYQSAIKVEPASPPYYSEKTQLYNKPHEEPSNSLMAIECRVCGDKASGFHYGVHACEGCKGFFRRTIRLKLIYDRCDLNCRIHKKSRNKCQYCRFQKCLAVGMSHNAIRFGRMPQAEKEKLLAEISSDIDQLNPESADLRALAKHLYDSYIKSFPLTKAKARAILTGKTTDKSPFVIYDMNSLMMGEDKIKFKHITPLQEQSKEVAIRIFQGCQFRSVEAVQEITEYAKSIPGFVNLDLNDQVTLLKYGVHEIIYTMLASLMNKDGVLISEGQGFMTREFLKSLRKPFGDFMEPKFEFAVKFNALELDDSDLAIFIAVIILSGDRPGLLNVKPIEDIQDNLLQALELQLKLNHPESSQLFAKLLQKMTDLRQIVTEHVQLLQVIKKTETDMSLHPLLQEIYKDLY
Method in brief: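 Cell-based bla reporter, HEK293H background, PPARg-driven UAS. Pre-incubation 5 h, 37C, 5% CO2. Compound 17 h, 37C. Substrate 1 h RT; fluorescence.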

[5] = qHTS assay to identify small molecule antagonists of the peroxisome proliferator-activated receptor gamma (PPARg) signaling pathway - cell viability counter screen (AID 743194); further: nearly all actives have a fitted effect of over 55% in size; further: potency means the concentration at half of the fitted maximal effect
Method in brief: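 Viability was measured as CellTiter-Glo luminescence in GeneBLAzer PPARg UAS-bla HEK293H cells. These cells had been exposed 17 h at 37 C to compounds together with rosiglitazone at 50 nM final, with the beta-lactamase readout taken in the same wells.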

[6] = qHTS assay for small molecule agonists of the antioxidant response element (ARE) signaling pathway (AID 743202; active means well fitted activation curve with a large enough effect in the signal ratio in the repeat runs, not every such curve was filed as active; the % refers to the signal ratio; further: potency means the concentration at half of the fitted maximal effect)
Method in brief: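 After 16 hours of compound treatment at 37 C, HepG2 cells with a stably integrated ARE-driven beta-lactamase reporter were loaded 2 hours at room temperature with LiveBLAzer B/G FRET substrate and fluorescence intensity measured.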

[7] = qHTS assay for small molecule agonists of the antioxidant response element (ARE) signaling pathway - cell viability counter screen (AID 743203; calls by dose curve; further: nearly all actives have a fitted effect of over 55% in size; further: potency means the concentration at half of the fitted maximal effect)
Method in brief: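 Measured in the same wells as the beta-lactamase ARE reporter, this read-out is CellTiter-Glo luminescence from HepG2 ARE-bla cells given compounds for 16 hrs.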

[8] = qHTS assay for small molecule activators of the heat shock response signaling pathway - cell viability counter screen (AID 743209); further: nearly all actives have a fitted effect of over 50% in size; further: potency means the concentration at half of the fitted maximal effect
Method in brief: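 Same-well multiplex: after 2.5 h room-temperature incubation with LiveBLAzer B/G substrate and fluorescence reading, CellTiter-Glo reagent was added to HSE-bla HeLa cells that had received compound for 5 h at 37 C; luminescence read after 30 min.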

[9] = qHTS assay for small molecule activators of the heat shock response signaling pathway (AID 743210; active means well fitted activation curve with a large enough effect in the signal ratio in the repeat runs, with a control signal flat, not every such curve was filed as active; the % refers to the signal ratio; further: series mostly up to about 63 µM)
Method in brief: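 Compound exposure lasted 5 h at 37 C in HeLa cells carrying a heat-shock-element-driven beta-lactamase reporter. Read-out: fluorescence intensity after 2.5 h room-temperature loading with LiveBLAzer B/G FRET substrate.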

Measured: Potency

CCCCCc1ccc(Cl)cc1
inactive: all assays above

CCCCCCCCCCOC(=O)c1ccccc1C(=O)OCCCCCCCC
not listed: [6]
inactive: all other assays above

O=[N+]([O-])c1cccc(C(F)(F)F)c1
inactive: all assays above

OC[C@@H](O)[C@@H](O)CO
inactive: all assays above

CCO[C@@H]1O[C@H](C(COCc2ccccc2)OCc2ccccc2)[C@H](OCc2ccccc2)[C@H]1O (stereo partly drawn)
not listed: [6]
inactive: all other assays above

C#CC1(O)CC[C@H]2[C@@H]3CCC4=CCCC[C@@H]4[C@H]3CC[C@@]21C (stereo partly drawn)
inactive and 54.5 µM (active): [1]
inactive: [2] | [3] | [4]
active: [5] 18.8 µM | [7] 61.1 µM and 13.3 µM | [8] 11.9 µM

CCCCCCCCCCC[C@@H](C[C@@H]1OC(=O)[C@H]1CCCCCC)OC(=O)[C@H](CC(C)C)NC=O
not listed: [6] | [9]
inactive: all other assays above

CC(C)CCOC(=O)/C=C/c1ccccc1
not listed: [6]
inactive: all other assays above

Cc1ccc(C(=O)O)cc1
inactive: all assays above

C#C[C@]1(OC(C)=O)CC[C@H]2[C@@H]3CCC4=C[C@@H](OC(C)=O)CC[C@@H]4[C@H]3CC[C@@]21C
active: [6] 26.6 µM
inactive: all other assays above

Clc1sc(Cl)c(Cl)c1Cl
not listed: [7]
inactive: all other assays above

Cc1c(C)c2c(c(C)c1OC(=O)c1cccnc1)CC[C@@](C)(CCC[C@H](C)CCC[C@H](C)CCCC(C)C)O2
inactive: all assays above

Cc1cccc2cccnc12
not listed: [8]
inactive: all other assays above

CN1CCN2c3ccccc3Cc3ccccc3C2C1 (stereo not drawn)
not listed: [6]
inactive: all other assays above

COc1cc(C)ccc1O
inactive: all assays above

Oc1c(I)cc(Cl)c2cccnc12
active: [2] 944 nM and 61 µM | [5] 4.36 µM and 5.96 µM | [7] 68.5 µM
inactive: [1] | [3] | [4] | [8]

CCN1C(=O)c2ccccc2C1Nc1ccc(OCCN2CCCCC2)cc1 (stereo not drawn)
inactive: all assays above

CC(C)Cn1cnc2c(N)nc3ccccc3c21
active: [2] 9.44 µM
not listed: [6]
inactive: all other assays above

ClCCl
inactive: all assays above

O=C(O)c1cc(=O)c2ccccc2o1
inactive: all assays above

CCN(CC)c1ccc2c(-c3ccc(S(=O)(=O)O)cc3S(=O)(=O)[O-])c3ccc(=[N+](CC)CC)cc-3oc2c1
active: [1] 3.98 µM | [3] 6.31 µM
not listed: [7] | [8]
inactive: all other assays above

CC(CCc1ccccc1)NCC(O)c1ccc(O)c(C(N)=O)c1 (stereo not drawn)
inactive and 13.7 µM (active): [1]
not listed: [6] | [9]
inactive: all other assays above

S=c1nccc[nH]1
not listed: [6]
inactive: all other assays above

C=CCn1c(=O)n(CC=C)c(=O)n(CC=C)c1=O
inactive: all assays above
